From PubChem BioAssay AID1307 (SRMLSC, 2008)
Screen size: about 1,200 compounds; fewer than 10 were called active.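 The calls were made as follows: active = inhibition reaching a set limit at one or more tested concentrations; inactive = inhibition under that limit at every dose.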 These entries were drawn from the full list. Results with a measured potency or affinity are listed apart.

Test: yeast RAM network inhibitors, dose response, S. cerevisiae (AID 1307);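 also: 0% = DMSO vehicle wells and 100% = 10 µM 1-NA-PP1 control; higher inhibition means more yeast growth since RAM block rescues cells from 5-FOA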
Details: S. cerevisiae RAM network URA3 reporter, 5-FOA growth OD615, hits give high values, yeast express analog-sensitive mutant Cbk1 kinase; at 100 µM unless noted

Max inhibition, inactive:
CCCCc1ccc(-c2csc(/C(C#N)=C/c3ccc(C)o3)n2)cc1 4.24%, CCC(C)c1ccc(NC(=S)NCc2ccccc2OC)cc1 (centres undefined) 5.65%, CCCCC(=O)Nc1ccccc1C(=O)OCC(=O)c1ccc2c(c1)OCCO2 2.31% [at 0.196 µM], CCOC(=O)N1CCC(N(CCN(C)C)C(=S)Nc2cccc(SC)c2)CC1 2.41% [at 0.782 µM], CCCN(CCC)c1nc2ccccc2nc1C(C#N)C(=O)OC(C)COC (centres undefined) 2.6%, Cc1ccc(-c2ccc(C(=O)NCc3ccccc3)o2)c2ccccc12 3.65%, CC(C)Oc1cccc(C(=O)NC(=S)Nc2cccc(C(F)(F)F)c2)c1 2.41% [at 0.782 µM], O=C(CN(C(=O)CSc1nnc(COc2ccccc2)o1)c1ccc(F)cc1)NC1CCCC1 2.82%, Cc1ccccc1OCCC(=O)Nc1cccc(S(=O)(=O)Nc2ccccc2Cl)c1 2.67% [at 0.196 µM], O=S(=O)(NCCSCc1ccc(Cl)cc1Cl)c1ccc2c(c1)OCCO2 2.05% [at 12.5 µM], CCCCCOP(=O)(OCCCCC)C1(NS(=O)(=O)c2ccccc2)C=CC(=O)c2ccccc21 (centres undefined) 2.83%, COc1ccccc1OCC(=O)Nc1ccc(CSc2ccccc2)cc1C 1.56% [at 25 µM], Cc1ccc(-n2c(SCC(=O)Nc3cccc(S(=O)(=O)NC4=NCCCCC4)c3)nc3ccccc3c2=O)cc1C 11%, CC(C)=CCC/C(C)=C/Cc1c(O)ccc(C(=O)/C=C/c2ccc(O)cc2)c1O 5.39%, CCOc1ccc2nc(SCC(=O)c3ccccc3)sc2c1 3% [at 0.196 µM], COc1ccc(/C=C2\SC(=S)N(CC(=O)OCC(=O)Nc3ccc([N+](=O)[O-])cc3OC)C2=O)cc1 8.9%, C=CCc1cccc(/C=N/NC(=O)C(C)Nc2ccc(C)cc2)c1O (centres undefined) 2.46% [at 0.782 µM], CCOc1cccc(-c2csc(C3COc4ccccc4O3)n2)c1 (centres undefined) 5.04% [at 50 µM], COc1ccc2c(C)cc(SCC(=O)c3ccc4c(c3)OCO4)nc2c1 4.01%, FC(F)(F)c1nc(N2CCN(c3ccccc3)CC2)nc2c1CCCCC2 3.63%, CCOC(=O)c1c(C)[nH]c(C)c1C(=O)COC(=O)/C=C/c1ccc(Cl)cc1 2.07% [at 0.391 µM], CCSC1=N/C(=C\c2ccc(-c3ccccc3[N+](=O)[O-])o2)C(=O)S1 5.47% [at 25 µM], CC1CCCN(C(=O)C(C)Sc2nc(-c3ccccc3)cc(C(F)(F)F)n2)C1 (centres undefined) 3.6% [at 25 µM], CCc1ccc(OCC(=O)N2c3ccccc3CCc3ccccc32)cc1 2.64% [at 3.125 µM], Fc1ccc(CSc2nnc(Cc3sc(-c4ccccc4)nc3-c3ccccc3)o2)cc1 5.66%, O=C(Nc1ccccc1)C1=C[C@H](C2CCCCC2)C[C@H](OCc2ccc(CO)cc2)O1 4.12%, CCCNS(=O)(=O)c1ccc(CCC(=O)Nc2cc(Cl)ccc2Oc2ccccc2)cc1 1.73%, Cc1cccc(NC(=O)/C(C#N)=C/c2ccc(Sc3ccccc3)o2)c1C 10.5%, CC(C)Oc1ccccc1OCCCCn1cnc2ccccc2c1=O 2.35% [at 6.25 µM], Cc1ccc(-c2csc(N(CC3CCCO3)C(=O)c3ccco3)n2)cc1 (centres undefined) 1.93% [at 12.5 µM], OCCNc1nc(SCc2ccccc2)nc2sc3c(c12)CCC3 1.56% [at 3.125 µM], Cc1cc(NC(=O)CSc2nc3ccsc3c(=O)n2Cc2ccccn2)n[nH]1 2.41% [at 12.5 µM], COC(=O)c1cc2c(ccn2-c2ccc(F)cc2)n1Cc1ccc(OC)cc1 5.52% [at 50 µM], CCC1(C)CC(CCNS(=O)(=O)c2ccc(C)cc2)(c2ccc(C)cc2)CCO1 (centres undefined) 3.04%, Cn1c(N=Nc2ccc(N3CCOCC3)cc2)[n+](C)c2ccccc21 25%, Cc1ccc(SCCNC(=S)Nc2ccc(C)c(C)c2)cc1 4.41% [at 12.5 µM], Brc1ccc(CSc2nnc(Cc3c[nH]c4ccccc34)o2)cc1 3.66%, CCOCCOC(=O)C(C)Oc1ccc(Oc2nc(Cl)ccc2Cl)cc1 (centres undefined) 2.21% [at 25 µM], CCOc1nc(-c2ccccc2)ccc1-c1noc(COc2ccccc2)n1 3.61% [at 50 µM], Cc1ccccc1OCC(=O)OCC(=O)c1ccc(OCc2ccccc2)cc1 4.85% [at 50 µM], COc1ccccc1C(NC(=O)C1CCCCC1)c1c(O)ccc2ccccc12 (centres undefined) 5.27%, CCCCC1(Cc2cccc([N+](=O)[O-])c2)C(=O)N(c2ccccc2)N(c2ccccc2)C1=O 4.01% [at 50 µM], O=C(COC(=O)CCCNC(=O)c1ccc(Cl)cc1)Nc1cc(Cl)c(Cl)cc1Cl 3.97% [at 50 µM], COc1ccc(C(=O)/C=C/Nc2ccc(S(=O)(=O)Nc3ncccn3)cc2)cc1 7.67%, CCCCOc1ccc(S(=O)(=O)Nc2cc(OC)ccc2OC)cc1 3.71% [at 25 µM], COc1cc2c(=O)n(Cc3ccco3)c(=O)n(CC(=O)c3ccc(Br)cc3)c2cc1OC 3.72% [at 0.196 µM], Cc1ccc(SCC(=O)Nc2ccc(F)cc2[N+](=O)[O-])cc1C 2.24%, COc1cc(/C=N/Nc2ccc(Cl)cc2)ccc1OC(=O)c1cccs1 2.6% [at 0.391 µM], COc1ccc(-c2nc(-c3ccc(O)cc3O)cs2)cc1OC 5.02% [at 3.125 µM], CCOC(=O)c1cc(C#N)c(Oc2cccc(C(F)(F)F)c2)nc1-c1ccccc1 2.36%, CC(=O)Nc1ccc(-c2cc(-c3ccc(NC(C)=O)cc3)nc(-c3ccc(NC(C)=O)cc3)n2)cc1 13.5%, COc1ccc(C(=O)NNC(=O)C(Cc2ccc(O)cc2)NC(=O)c2ccccc2NC(=O)c2ccc(OC)cc2)cc1 (centres undefined) 3.19%, COC(=O)[C@H](Cc1ccccc1)NC(=O)[C@@]1(C)C[C@@H]1[C@@H](NC(=O)OCc1ccccc1)c1ccccc1 5.9%, O=C(CCC(=O)c1ccc(Oc2ccccc2)cc1)Nc1cccc(Cl)c1Cl 3.23% [at 25 µM], COc1cccc(/C=C(/C(=O)OCC(=O)NC2CCCC(C)C2C)c2ccccc2)c1 (centres undefined) 7.65% [at 50 µM], Cc1ccc(C(=O)C(OC(=O)CCC(=O)Nc2cccc(C)c2)c2ccccc2)cc1 (centres undefined) 5.19%, CCOC(=O)c1ccc(COC(=O)c2ccc3c(c2)-c2ccccc2C3=O)cc1 5.23% [at 25 µM], CCOC(=O)C1CCN(S(=O)(=O)C(F)(F)c2nc3ccccc3s2)CC1 2.1% [at 0.391 µM], Clc1ccc(-c2nnc(CSc3nnc(-c4cccs4)o3)o2)cc1 2.52% [at 3.125 µM], CCSC1=N/C(=C/c2ccsc2)C(=O)N1c1ccccc1 3.18%, CCCNC(=O)c1ccccc1NC(=O)c1ccc(CSc2ccccc2)cc1 5.46% [at 50 µM], Cc1ccc(C2=NN(Cc3nnc(-c4ccccc4)o3)C(=O)SC2)cc1 3.29%, O=C(NCc1ccccc1)c1ccc(S(=O)(=O)N2CCCc3ccccc32)cc1 2.24%, O=[N+]([O-])c1ccc(N/N=C/c2sc(N3CCOCC3)nc2-c2ccccc2)c(S(=O)(=O)Nc2ccc(Cl)cc2)c1 8.74%, CN(C)S(=O)(=O)c1ccc2[nH]cc(/C=C/c3nc4ccccc4c(=O)n3-c3ccccc3)c2c1 10.9%, CN(C)c1nc(SCCOC(=O)COc2ccc(Cl)cc2Cl)nc(N(C)C)n1 1.44% [at 0.782 µM], O=C(c1cccs1)n1nc(-c2ccc(Cl)cc2)nc1NCc1ccco1 2.48%, O=C(C(Sc1ccccc1)c1ccccc1)N1CCN(c2ccccc2)CC1 (centres undefined) 2.99% [at 3.125 µM], CCOC(=O)c1c(NC(=S)Nc2ccc(OC)cc2)sc2c1CCCCC2 3.37% [at 1.563 µM], O=C(/C=C/c1ccc(-c2ccccc2)o1)c1ccccc1 5.06%, O=C(Cn1cc(C(=O)c2ccco2)c2ccccc21)NC1CCCCC1 3.76% [at 0.391 µM], O=C1CCC(/C=C/c2ccccc2)=NN1Cc1ccc(Cl)c(Cl)c1 3.06%, C=CCO/N=C(/C)c1c(O)c(CC)c(-c2ccccc2)n(-c2ccccc2)c1=O 2.56% [at 0.391 µM], CCOC(=O)c1cccc(NC(=O)CSc2nnc(COc3ccccc3C)o2)c1 2.04% [at 50 µM], Cc1c(NC(=S)NC(=O)Cc2ccccc2)cccc1C(=O)O 2.43% [at 0.196 µM], COc1cc(NC(=O)c2ccc3c(c2)OCO3)c2ncccc2c1 4.22%, C/C(=N\OC(=O)c1ccc(OC(C)C)cc1)c1ccc(C)c(C)c1 3.12%, Cc1ccc(N(CCCCN2C(=O)c3ccccc3C2=O)C(=O)c2cccs2)cc1 4.25%, Cc1ccc(S(=O)(=O)N2c3cc(C)ccc3OCC2C(C)(C)C)cc1 (centres undefined) 3.04%
